According to PubChem BioAssay AID1159580 (chemical genetic matrix, 2015):
The whole screen tested about 5,500 compounds, of which about 2,000 (36%) were called active. Inconclusive results (about 18%) are left out. Cut-off read from the data, not from the text of the source: active = normalized growth mostly below about 0.91 (no sharp cut-off); inconclusive = no clear call, values can overlap the other calls; inactive = mostly above about 0.92. Some of the results follow.

Experiment: chemical genetic growth profiling, strain panel (AID 1159580);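 note: tested at 20 µM; growth read once vehicle control cultures reached saturation at 30 °C; 1 = growth at the plate median or of vehicle wells; lower values mean less growth of the strain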
Details: S. cerevisiae deletion strains, growth OD

Measured: normalized growth

O=C(O)CCC/C=C\C[C@@H]1[C@@H](/C=C/[C@H](O)C2Cc3ccccc3C2)[C@@H](F)C[C@@H]1O
inactive: locus YAL040C, strain CLN3, hits give low values 0.995 | locus YCL061C, strain MRC1 (second series), hits give low values 0.998 | locus YDR150W, strain NUM1, hits give low values 1.01 | locus YDR363W, strain ESC2, hits give low values 0.993 | locus YER002W, strain NOP16, hits give low values 0.988 | locus YNL175C, strain NOP13, hits give low values 0.982 | locus YNL197C, strain WHI3, hits give low values 0.989 | locus YNL224C, strain SQS1, hits give low values 0.969 | locus YOR083W, strain WHI5 (second series), hits give low values 1.02 | locus YPL055C, strain LGE1, hits give low values 0.99 | locus YPL241C, strain CIN2, hits give low values 0.996

CCCCc1ccc(N=CNO)c(C)c1
inactive: locus YAR019C, strain CDC15, hits give low values 0.985 | locus YBL105C, strain PKC1, hits give low values 1.01 | locus YBR135W, strain CKS1, hits give low values 0.983 | locus YBR136W, strain MEC1, hits give low values 0.976 | locus YBR160W, strain CDC28, hits give low values 0.996 | locus YDL017W, strain CDC7, hits give low values 0.997 | locus YDL028C, strain MPS1, hits give low values 0.974 | locus YDL101C, strain DUN1, hits give low values 0.914 | locus YDL108W, strain KIN28, hits give low values 0.974 | locus YDL132W, strain cdc53, hits give low values 0.977 | locus YDR052C, strain DBF4, hits give low values 0.995 | locus YDR054C, strain cdc34, hits give low values 0.967 | locus YDR226W, strain ADK1, hits give low values 0.986 | locus YFL009W, strain cdc4, hits give low values 0.986 | locus YFL029C, strain CAK1, hits give low values 0.977 | locus YFR003C, strain YPI1, hits give low values 0.99 | locus YFR028C, strain CDC14, hits give low values 0.967 | locus YGR092W, strain DBF2, hits give low values 0.575 | locus YIL147C, strain SLN1, hits give low values 0.985 | locus YJL128C, strain PBS2, hits give low values 0.982 | locus YJR016C, strain ILV3, hits give low values 0.996 | locus YKL193C, strain SDS22, hits give low values 0.978 | locus YMR001C, strain CDC5, hits give low values 0.982 | locus YMR277W, strain FCP1, hits give low values 0.977 | locus YNL006W, strain LST8, hits give low values 1 | locus YNL161W, strain CBK1, hits give low values 0.992 | locus YNL207W, strain RIO2, hits give low values 0.968 | locus YNL222W, strain SSU72, hits give low values 0.985 | locus YOL078W, strain AVO1, hits give low values 0.948 | locus YOR329C, strain SCD5, hits give low values 0.993 | locus YPL209C, strain IPL1, hits give low values 0.993 | locus YPR025C, strain CCL1, hits give low values 0.993 | locus YPR106W, strain ISR1, hits give low values 0.989 | locus YPR111W, strain DBF20, hits give low values 0.995 | strain NNK1, hits give low values 0.974 | strain TSCII, hits give low values 0.964
active: locus YDL214C, strain PRR2, hits give low values 0.427 | locus YDR477W, strain SNF1, hits give low values 0.463 | locus YER123W, strain YCK3, hits give low values 0.242 | locus YER133W, strain GLC7, hits give low values 0.41 | locus YFR019W, strain FAB1, hits give low values 0.255 | locus YGR040W, strain KSS1, hits give low values 0.485 | locus YGR052W, strain FMP48, hits give low values 0.246 | locus YHR030C, strain SLT2, hits give low values 0.225 | locus YHR079C, strain IRE1, hits give low values 0.146 | locus YHR082C, strain KSP1, hits give low values 0.362 | locus YHR205W, strain SCH9, hits give low values 0.475 | locus YJL095W, strain BCK1, hits give low values 0.178 | locus YJL157C, strain FAR1, hits give low values 0.45 | locus YJR066W, strain TOR1 (second series), hits give low values 0.181 | locus YJR066W, strain TOR1, hits give low values 0.236 | locus YKL048C, strain ELM1, hits give low values 0.604 | locus YKL067W, strain YNK1, hits give low values 0.48 | locus YKL101W, strain HSL1, hits give low values 0.488 | locus YKL203C, strain TOR2, hits give low values 0.391 | locus YLR113W, strain HOG1, hits give low values 0.259 | locus YLR133W, strain CKI1, hits give low values 0.558 | locus YLR403W, strain SFP1, hits give low values 0.465 | locus YML070W, strain DAK1, hits give low values 0.321 | locus YMR205C, strain PFK2 (second series), hits give low values 0.558 | locus YNL020C, strain ARK1, hits give low values 0.529 | locus YNL183C, strain NPR1, hits give low values 0.229 | locus YNL307C, strain MCK1 (second series), hits give low values 0.452 | locus YOL136C, strain PFK27, hits give low values 0.358 | locus YOR061W, strain CKA2, hits give low values 0.528 | locus YOR119C, strain RIO1, hits give low values 0.332 | locus YOR231W, strain MKK1, hits give low values 0.281 | locus YPL031C, strain PHO85, hits give low values 0.444 | locus YPL153C, strain RAD53, hits give low values 0.369 | locus YPL204W, strain HRR25, hits give low values 0.418 | locus YPL256C, strain CLN2, hits give low values 0.267
